Results filed as inconclusive are left out. Activity calls are given as the source filed them. The calls were made as follows: active = hit-call score of the fitted dose curve at least 0.9, where 1 is the maximum; inconclusive = response in the unintended direction; inactive = score below 0.9.

Read-out in this assay: Cytochrome P450 2B6 (Homo sapiens) (UniProt P20813)
The assay is described as follows: CLD_CYP2B6_48hr: CellzDirect (CLD) Gene Expression Assay for xenobiotic metabolism (CYP2B6) at 48 hours (AID 2283699).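 Also: actives raise transcript level above DMSO so potency reflects induction.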 How it is done:
CLD_48hr is a cell-based, multiplexed-readout assay that uses hepatocyte, a human liver primary cell, with measurements taken at 48 hours after chemical dosing in a 96-well plate.CLD_CYP2B6_48hr is one of 16 assay component(s) measured or calculated from the CLD_48hr assay. It is designed to make measurements of mRNA induction, a form of inducible reporter, as detected with chemiluminescence signals by Quantitative Nuclease Protection Assay (qNPA) technology.Data from the assay component CLD_CYP2B6_48hr was analyzed at the endpoint, CLD_CYP2B6_48hr, in the positive analysis fitting direction relative to DMSO as the negative control and baseline of activity. Using a type of inducible reporter, gain-of-signal activity can be used to understand changes in the reporter gene as they relate to the gene CYP2B6. Furthermore, this assay endpoint can be referred to as a primary readout. To generalize the intended target to other relatable targets, this assay endpoint is annotated to the cyp intended target family, where subfamily is xenobiotic metabolism.
Human hepatocyte cultures were treated daily for two consecutive days with fresh dosing solutions containing appropriate concentrations of the 320 ToxCast chemicals (chemical identities were blinded to CellzDirect and other ToxCast collaborators), vehicle control (0.2% DMSO), and positive control inducers as summarized in Table 1. Due to the large number of treatment groups and chemicals examined, the ToxCast chemicals were divided into two groups (spanning two independent cultures of hepatocytes from separate donor preparations (Hu778: ToxCast plates 1 and 2; Hu776: ToxCast plates 3 and 4). Each preparation of human hepatocyte cultures was treated with respective vehicle control, medium only control, set of six positive controls/reference chemicals for the five hepatic receptor pathways, and a subset of eight of the ToxCast chemicals (indoxacarb, pyrithiobac-sodium, norflurazon, cyhalofop-butyl, methomyl, thiram, acetochlor, and propiconazole). These replicate data, coupled with internal replicates designed within the blinded ToxCast chemical library, provided additional data to evaluate interindividual differences between hepatocyte preparations and their potential impact on chemical profiles.Cell morphology and integrity were evaluated using phase-contrast microscopy as an indicator of hepatocyte cell health (Tyson & Green, 1987). Cultures for each treatment group (i.e., media, vehicle [0.2% DMSO], positive control inducers [multiple concentrations], and the ToxCast chemicals [multiple concentrations]) were observed and cell morphology was assessed relative to vehicle control cultures at each harvest time point (0, 6, 24, or 48 h). […] Images were evaluated at the conclusion of the study to assess changes in cell integrity and account for the effects of chemical exposure on uncharacteristic changes in concentration-dependent gene expression profiles. The results from these determinations of apparent cytotoxicity were annotated (yes/no) alongside the corresponding qNPA data for reference.At the conclusion of each treatment period, hepatocyte cultures (96-well) were washed with 1 volume of HBSS, lysed by addition of 25 ul ArrayPlate lysis buffer (HTG, Tucson, AZ), and 70 ul/well of Denaturation Oil, denatured by incubation at 95C for 10 min, and frozen at approximately -70C until analysis by nuclease protection assay (qNPA) (Roberts et al., 2007). For qNPA analysis, cell lysates were thawed at 50C for approximately 30 min, qNPA probes were added, and samples were incubated at 95C for 10 min to begin the detection process by denaturing the target RNA, dissociating the duplexes and secondary structure hybridization. At the conclusion of the hybridization period, S1 nuclease reagent was added to each sample to digest all nonprotected nucleotides at 50C for 60-90 min. […]
As usually defined, the AC50 is the midpoint of the concentration-response curve, whichever way the signal moves. For the compound `C#CCC1=C(C)C(OC(=O)C2C(C=C(C)C)C2(C)C)CC1=O` (stereo not given), the AC50 was 4.91 µM (active). In the case of `COc1cccc(C(=O)NN(C(=O)c2cc(C)cc(C)c2)C(C)(C)C)c1C`, the compound was called inactive. Consider `FC(F)C(F)(F)OCC(Cn1cncn1)c1ccc(Cl)cc1Cl` (stereo not given), for which the AC50 is 0.321 µM (active). With `CCOP(=O)(OCC)Oc1cc(C)nc(C(C)C)n1`, the AC50 was 5.53 µM (active). The same measure, in the same setting: the same measure for `CCCSP(=O)(OCC)Oc1ccc(Br)cc1Cl` (stereo not given): 3.63 µM (active); for `CCCSP(=O)(OCC)SCCC`: 3.82 µM (active). Regarding `CCCCOC(=O)[C@@H](C)Oc1ccc(Oc2ccc(C#N)cc2F)cc1`, the outcome was inactive. Consider `COP(=O)(OC)OC(Br)C(Cl)(Cl)Br` (stereo not given), for which the outcome was inactive.

As for `CC(=NC#N)N(C)Cc1ccc(Cl)nc1`, the compound was called inactive. `CCOP(=S)(OCC)Oc1ccc2c(C)c(Cl)c(=O)oc2c1`: the AC50 was 1.01 µM (active).

As to `CN(C)C(=O)Nc1cccc(C(F)(F)F)c1`, the AC50 is 3.69 µM (active). Still for that read-out and setting: under `CCOP(=S)(OCC)OC(Cl)C(Cl)(Cl)Cl` (stereo not given) stands 0.0135 µM (active). In the case of `CNC(=O)Oc1cccc2c1OC(C)(C)O2`, the AC50 was 3.08 µM (active). With `COP(=O)(NC(C)=O)SC` (stereo not given), the compound was called inactive. For the compound `CCc1cccc(CC)c1N(COC)C(=O)CCl`, the AC50 is 3.01 µM (active). In the case of `CCCOCC(=Nc1ccc(Cl)cc1C(F)(F)F)n1ccnc1`, the compound was called inactive. As for `CCOP(=O)(NC(C)C)Oc1ccc(SC)c(C)c1` (stereo not given), the AC50 was 10.7 µM (active). For `CCc1cccc(C)c1N(C(=O)CCl)C(C)COC` (stereo not given), the concentration at half-maximal activity (AC50) was 0.969 µM (active).

Turning to `Cc1ccn2nc(S(=O)(=O)Nc3c(F)cccc3F)nc2n1`, the result was inactive. Still for that read-out and setting: the same measure for `O=[N+]([O-])c1cc(C(F)(F)F)c(Cl)c([N+](=O)[O-])c1Nc1ncc(C(F)(F)F)cc1Cl`: “inactive”; for `C=C(C)[C@H]1Cc2c(ccc3c2O[C@@H]2COc4cc(OC)c(OC)cc4[C@@H]2C3=O)O1`: “inactive”. For `CCOC(=O)CC(SP(=O)(OC)OC)C(=O)OCC` (stereo not given), the AC50 was 20 µM (active).

On to `CON=C(C(=O)OC)c1ccccc1CON=C(C)c1cccc(C(F)(F)F)c1`, for which the outcome was inactive. For `CCOP(=S)(OCC)Oc1cc(C)nc(C(C)C)n1`, the concentration at half-maximal activity (AC50) was 1.89 µM (active). Turning to `CN(C)NC(=O)CCC(=O)O`, the outcome was inactive. For `CCCCSP(=O)(SCCCC)SCCCC`, the AC50 was 4.3 µM (active). Turning to `CCCOc1nn(C(=O)NS(=O)(=O)c2ccccc2C(=O)OC)c(=O)n1C`, the compound was classed as inactive.

On to `COc1cc(OC)nc(Sc2cccc(Cl)c2C(=O)O)n1`, for which the compound was classed as inactive. Consider `CN(C)[C@@H]1C(=O)C(C(N)=O)=C(O)[C@@]2(O)C(=O)C3=C(O)c4c(O)cccc4[C@@](C)(O)[C@H]3[C@H](O)[C@@H]12`, for which the compound was classed as inactive.

On to `CCOP(=S)(OCC)SCCSCC`, for which the AC50 is 1.68 µM (active). The same measure, in the same setting: under `Cc1cc(C2CC2)nc(Nc2ccccc2)n1` stands 1.09 µM (active). On to `CCCCOC(=O)c1ccccc1C(=O)O`, for which the compound was called inactive.

As to `CC(COc1ccc(Oc2ccccc2)cc1)Oc1ccccn1` (stereo not given), the AC50 is 3.53 µM (active). On the same count and under the same terms, under `CSc1nc(NC(C)C)nc(NC(C)C)n1` stands 3.24 µM (active); under `C#CC(C)(C)NC(=O)c1cc(Cl)cc(Cl)c1`, 3.69 µM (active).

As for `O=C(O)c1cc(Oc2ccc(C(F)(F)F)cc2Cl)ccc1[N+](=O)[O-]`, the call was inactive. On to `Nc1c(Cl)cc([N+](=O)[O-])cc1Cl`, for which the AC50 was 6.25 µM (active). The same measure, in the same setting: under `CC(C)=CC1C(C(=O)OCN2C(=O)C3=C(CCCC3)C2=O)C1(C)C` (stereo not given) stands 6.64 µM (active). Still for that read-out and setting: under `CCCCN(CC)c1c([N+](=O)[O-])cc(C(F)(F)F)cc1[N+](=O)[O-]` stands 4.17 µM (active); under `C[Si](Cn1cncn1)(c1ccc(F)cc1)c1ccc(F)cc1`, 0.051 µM (active).

These data come from PubChem BioAssay (EPA / NIEHS).
